# Where “and” joins values, the source holds several entries; their conditions need not be identical. Equal entries are not always repeated. Compounds without any hit were thinned out: in the full panel of roughly 83,000, 20% have a hit.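 In brief: 96-well plates, 48 h treatment, single concentration, percent growth endpoint.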 A number with no mark means an inactive call. Calls of active or inactive are those of the source. The calls were made as follows: active = growth percent below 10; inactive = the rest.
# Test system: MDA-MB-468 breast
# Experiment: NCI-60 one-dose screen, 48 h (100 = growth as untreated, 0 = no growth, -100 = all killed)
# Conditions: 10 µM unless noted
row,SMILES,growth
1,Cc1ccc2c(n1)C(=O)C(Cl)=C(Nc1cc(C(F)(F)F)cc(C(F)(F)F)c1)C2=O,32.5%
2,S=C(Cc1ccc2c(c1)CCCC2)N1CCOCC1,105%
3,N#Cc1cccc(NC(=O)c2oc3ccccc3c2-c2cnn(-c3ccccc3)c2)c1,66.6% [50 µM]
4,NNc1ccc(S(N)(=O)=O)cc1,100%
5,S=c1nc2oc(-c3ccccc3)c(-c3ccccc3)c2c(/N=C\c2ccco2)[nH]1,91.6%
6,CCCC1=NNC(=O)C1,115%
7,C=C1C(=O)O[C@H]2[C@H]1CC/C(COC(=O)NCC(C)c1ccc(CC(C)C)cc1)=C\CC[C@@]1(C)O[C@@H]21 (stereo not given in full),-64% (active)
8,Oc1ccc(-c2nnc3c4[nH]ccc4ncn23)cc1,117%
9,Cc1cccc(Cl)c1NC(=O)c1cnc(Nc2cc(N3CCOCC3)cc(N3CCOCC3)c2)s1,-8.47% (active)
10,Cc1nc2sc(C(=O)Nc3cccc4c3OCCO4)c(N)c2cc1C(C)O (stereo not given),3.42% (active)
11,CCOC(=O)OCC(=O)[C@@]1(O)CC[C@H]2[C@@H]3CCC4=CC(=O)CC[C@]4(C)[C@H]3[C@@H](O)C[C@@]21C,123%
12,COC(=O)[C@H](C)NC(=O)[C@@H](OC)[C@@H]1Cc2cc3cc(OC4CC(OC5CC(O)C(O)C(C)O5)C(O)C(C)O4)c(C)c(O)c3c(O)c2C(=O)[C@H]1OC1CC(OC2CC(OC3CC(C)(O)C(O)C(C)O3)C(O)C(C)O2)C(O)C(C)O1 (stereo not given in full),-36.2% (active)
13,O=C(Nc1ccccc1Cl)c1c[nH]c(=O)c(-c2ccc(N3CCCOC4(CC4)C3)cc2)c1,9.39% (active)
14,NC(=O)[C@@H]1CC2CCC1C2 (stereo not given in full),99.4%
15,Cn1c(SCC(=O)Nc2ccc(-c3nc4ccc([N+](=O)[O-])cc4[nH]3)cc2)nc2ccccc2c1=O,56.5%
16,CC1C=CC(OC(=O)C(C)(O)CCC(O)(C(=O)OC2CC(O)C(C(C)C)CC2(C)O)C(C)C)(C(C)C)CC1 (stereo not given),-69.9% [4.63 µM] (active)
17,O=C(C(Br)Br)C(Br)C(Br)c1ccccc1 (stereo not given),9.8% (active)
18,COc1ccc(-c2nc(/C=C3/C(=O)Nc4ccc(F)cc43)c3ccccn23)cc1,105%
19,O=Nc1c(O)ccc2ccccc12,78.9% and 81.4%
20,COc1cc(C2CC(=O)Nc3c2c(C)nn3-c2nc3ccccc3[nH]2)c(OC)c(OC)c1OC (stereo not given),31.1%
21,COc1ccc(N2C(=O)CC(c3cc(OC)c(OC)c(OC)c3)C3C2=NC(=O)N3C)cc1 (stereo not given),98.9%
22,c1cnc2c(-c3nc4ccc5[nH]ncc5c4c4c3CCCC4)c[nH]c2c1,10.9%
23,CCCn1nc(C(=O)N(C)Cc2ccccc2)c2c1CCC(N1CCc3ccccc31)C2 (stereo not given),92.8%
24,CC(=O)OCC(COC(C)=O)(COC(C)=O)COC(C)=O,102%
25,NC1=Nc2cc(OCCCCN3Cc4ccccc4C3)c(OCC3CC3)cc2C12CCCC2,7.97% (active)
